# Bioassay records (PubChem BioAssay)
# COUP-TFII inh = inhibitors of human COUP-TFII (NR2F2) | AID 686940 | actives 0.7% (n = 370,000) | HEK293T NGFI-A luciferase reporter, luminescence | inhibition, % at 8.6 µM | P24468;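 active means inhibition above a per-plate cutoff, mean inhibition of test wells between control levels plus 3 SD, cut at about 38% in these data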;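 further: cells cotransfected with COUP-TFII expression vector driving the NGFI-A reporter; 0% = median of COUP-TF2 test wells and 100% = reporter-only cells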
# Target sequence (P24468 whole entry, looked up): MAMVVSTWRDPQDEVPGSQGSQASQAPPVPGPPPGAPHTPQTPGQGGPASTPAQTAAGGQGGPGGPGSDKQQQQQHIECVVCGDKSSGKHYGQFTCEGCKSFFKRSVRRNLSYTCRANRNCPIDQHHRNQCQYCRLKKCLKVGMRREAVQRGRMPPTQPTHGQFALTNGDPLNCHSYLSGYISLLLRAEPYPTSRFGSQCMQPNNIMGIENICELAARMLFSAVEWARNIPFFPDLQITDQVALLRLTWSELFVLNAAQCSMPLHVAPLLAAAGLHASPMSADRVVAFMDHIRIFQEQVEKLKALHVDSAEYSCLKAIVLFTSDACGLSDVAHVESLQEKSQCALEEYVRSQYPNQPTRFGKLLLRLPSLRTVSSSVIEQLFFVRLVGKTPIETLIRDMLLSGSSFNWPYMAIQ
# Jurkat NFkB inh = lowers PMA/ionomycin-induced NF-kB signal in Jurkat cells; PMA/ionomycin-induced NF-kB luciferase reporter, luminescence; inhibition, % at 4 µM; actives 0.53% (n = 330,000); AID 435003; in the data active means inhibition above about 50%
# GalR3 antagonist = human GalR3 antagonism. actives 0.44% (n = 360,000). HEK293 GalR3-CNG cAMP membrane potential fluorescence; galR3 body fused to GalR1 C-terminus. O60755. inhibition, % at 3 µM;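 active means inhibition above the screen-wide average plus 3 SD, cut at about 13% in these data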;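 further: forskolin and galanin both at EC90 stimulate the cells; cAMP rise reported by CNG channel membrane potential dye signal; 0% = forskolin plus galanin with DMSO and 100% = forskolin alone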
# Gli-Sufu antag = antagonists of Gli-Sufu signaling. Sufu-KO-LIGHT fibroblasts, Gli luciferase reporter luminescence. inhibition, % at 5 µM. actives 0.74% (n = 340,000). AID 588413;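 active means inhibition above about 55%, limit read from the data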;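 further: 0% = DMSO-treated cells and 100% = wells with medium but no cells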
# 697 NFkB inh = lowers PMA/ionomycin-induced NF-kB signal in 697 B cells | 697 B-cell NF-kB luciferase reporter, 16 h | inhibition, % at 4 µM | actives 0.33% (n = 330,000); in the data active means inhibition above about 35%
# Jurkat NFkB conf = lowers PMA/ionomycin-induced NF-kB signal in Jurkat cells; shares compounds with Jurkat NFkB inh; Jurkat NF-kB luciferase, 16 h; inhibition, % at 4 µM; actives 27% (n = 2,700); AID 435020;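 active means inhibition reaching about 45% at 4 µM in either replicate, limit read from the data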;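 further: plate controls were PMA/ionomycin stimulated DMSO wells for no effect and unstimulated DMSO wells for full effect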
# 697 NFkB conf = lowers PMA/ionomycin-induced NF-kB signal in 697 B cells | shares compounds with 697 NFkB inh | 697 B-cell NF-kB luciferase, 16 h | inhibition, % at 4 µM | actives 35% (n = 2,000) | AID 449746; in the data active means inhibition mostly above about 28%, no sharp cut-off; inactive means mostly below about 22%
# An asterisk follows results filed as active; / = no result given. Hits are enriched below; roughly 2% of the tested compounds scored in any of these assays.
SMILES,COUP-TFII inh,Jurkat NFkB inh,GalR3 antagonist,Gli-Sufu antag,697 NFkB inh,Jurkat NFkB conf,others
C[C@@H]1C[C@H]2OC(=O)C3(CO3)[C@H]2[C@H](O)[C@]2(C)C(=O)C3OC3[C@@H]12 (stereo not given in full),/,-9.2,/,/,-133.9,/,
Cc1cccn2c(=O)c3cc(C(=O)N4CCC5(CC4)OCCO5)n(C)c3nc12,-5.8,53.1*,-6.3,-10.5,-26.0,29.7,
COc1cc2c(cc1OC)-c1c3c(cc4c1[C@@H](C2)N(C)CC4)OCO3,5.4,60.2*,0.5,-2.0,-138.7,31.3,
NC(Cc1ccccc1)[P+](=O)O (stereo not given),-28.1,/,/,/,/,/,
COc1ccc2c3c([nH]c2c1)[C@H](C=C(C)C)N1C(=O)[C@@H]2CCCN2C(=O)[C@@H]1C3,5.9,/,/,/,/,/,
CC(C)(C)OC(=O)NCCCCC(N)[P+](=O)O (stereo not given),-13.4,/,/,/,/,/,
CN1c2ccc(Br)cc2[C@H]2NCC[C@H]2[C@H]1CO,7.5,/,/,/,/,/,
COC(=O)C(Cc1ccc(N(CCCl)CCCl)cc1)N=Cc1ccccc1O (stereo not given),0.8,50.8*,-8.0,63.8*,-106.6,46.0,
C=C(C=O)CC1CC(O)[C@]2(C)OC3CC4OC5C[C@]6(C)O[C@]7(C)CCC8OC9C[C@]%10(C)OC%11C(C)=CC(=O)OC%11CC%10OC9C[C@@H](C)C8OC7CC6O[C@]5(C)CC5OC5C4OC3CC2O1 (stereo not given in full),/,96.3*,/,74.9*,-390.0,96.2*,697 NFkB conf=38.3*
O=C(NCCN1CCC2(CC1)C(=O)NCN2c1ccccc1)C(c1ccccc1)c1ccccc1,11.9,/,-7.2,/,/,/,
COc1cc([C@@H]2c3cc4c(cc3[C@@H](OC)[C@H]3COC(=O)[C@H]23)OCO4)cc(OC)c1O,-5.2,56.8*,-8.5,46.1,-67.8,47.5*,
C/C=C(\C)C(=O)N[C@@H](c1ccccc1)[C@@H](O)C(=O)O[C@H]1C[C@@]2(O)[C@@H](OC(=O)c3ccccc3)C3[C@](C)(C(=O)[C@H](O)C(=C1C)C2(C)C)[C@@H](O)C[C@H]1OC[C@@]31OC(C)=O (stereo not given in full),15.9,69.8*,-1.5,-2.0,6.2,64.4*,
O=C(NCCN1CCC2(CC1)C(=O)NCN2c1ccccc1)c1ccc(Cl)c(Cl)c1,-16.6,/,-7.8,/,/,/,
CC(=O)OC(C)(C)/C=C/C(=O)C(C)(O)C1[C@H](O)C[C@@]2(C)C3CC=C4C(CC[C@@H](O)C4(C)C)[C@]3(CO)C(=O)C[C@]12C (stereo not given in full),5.5,81.3*,-6.8,80.4*,-11.2,24.6,
CCN1/C(=C\C=C\C2=[N+](CC)c3ccccc3C2(C)C)C(C)(C)c2ccccc21,/,99.8*,/,94.0*,-36.6,79.9*,
O=C(Nc1ccccc1)N1Cc2cc(Br)ccc2-n2nncc2C1,1.3,/,-7.8,/,/,/,
COc1cccc(OC)c1C1=NCC(=O)Nc2c1oc1ccc(Br)cc21,-60.0,56.4*,-3.7,57.1*,-45.1,61.0*,
S=P(c1ccccc1)(c1ccccc1)c1cnc2ccccn12,13.4,/,/,/,/,/,
N#CCC[C@H]1CC[C@]2(CCCN(Cc3ccccn3)C2)O1,-6.0,/,/,/,/,/,
O=C(c1ccc(C(F)(F)F)cc1)C1CCCN(Cc2ccc(CO)o2)C1 (stereo not given),-8.6,8.7,-0.8,1.0,5.9,/,
COc1ccc(-n2cnc3cc(C(=O)N4CCC5(CC4)OCCO5)ccc32)cc1,4.8,50.5*,-3.0,-6.2,-10.8,8.2,
COc1cc2nc(CN3CC=C(c4ccccc4)CC3)[nH]c(=O)c2cc1OC,-5.4,58.6*,-8.8,-88.3,26.2,51.7*,
O=C(c1cccn2c(=O)c3cc(Br)ccc3nc12)N1CCC2(CC1)OCCO2,1.5,-5.4,-4.8,6.1,3.0,/,
Cc1ccc(C(=O)NCCN2CCC3(CC2)C(=O)NCN3c2ccccc2)cc1,0.0,/,-7.7,/,/,/,
Nc1ccccc1C(=O)OCCc1ccccc1,-33.2,-177.6,-0.8,-131.5,-262.6,-103.7,697 NFkB conf=-249.5
CC1=CC2/C=C(\C)CCC(O)C(O)/C=C/C(=O)C23C(=O)NC(CC(C)C)C3C1C (stereo not given),/,78.5*,/,-1.3,37.7*,19.4,697 NFkB conf=-3.3
COc1ccc(-c2cc(=Nc3ccccc3)c3cc(C)ccc3o2)cc1,-75.4,-155.2,-5.9,11.4,-187.9,-140.4,
